Test results taken from PubChem BioAssay (Tox21).
Records with an inconclusive call do not appear. The source made the active and inactive calls. Unless noted, the call rests on the fitted dose curve; in most records, active means well fitted curve in the direction sought with a large enough effect in the repeat runs; inconclusive means weak or mixed curves; inactive means no such curve, though single readings can be large; an effect the other way counts as inactive or inconclusive.

Columns and labels:
[1] = qHTS assay to identify small molecule agonists of the vitamin D receptor (VDR) signaling pathway - cell viability counter screen (AID 743224); further: series mostly up to about 63 µM; on the % scale 0 is the no-effect control and ±100 the full control effect; nearly all actives have a fitted effect of over 50% in size
In short: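 Viability is measured in the same wells as the VDR-bla reporter assay: after 16 h compound treatment and 2 h substrate loading, CellTiter-Glo is added and luminescence read 30 min later.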

[2] = qHTS assay to identify small molecule antagonists of the vitamin D receptor (VDR) signaling pathway - cell viability counter screen (AID 743225); further: on the % scale 0 is the no-effect control and ±100 the full control effect; nearly all actives have a fitted effect of over 50% in size
In short: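 Luminescent cell viability (CellTiter-Glo) in VDR-bla HEK 293T cells after 16 h compound exposure at 37C in the presence of 3 nM final 1-alpha,25-dihydroxy vitamin D3.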

[3] = qHTS assay to identify small molecule agonists of the NFkB signaling pathway - cell viability counter screen (AID 1159515; calls by dose curve; further: series mostly up to about 61 µM; on the % scale 0 is the no-effect control and ±100 the full control effect; nearly all actives have a fitted effect of over 55% in size)
In short: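 Multiplexed viability readout: after the 5 hr compound exposure and 1.5 hr FRET substrate step, CellTiter-Glo reagent went into the same NFkB-bla ME-180 wells; ATP luminescence was measured after 30 min at room temperature.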

[4] = qHTS assay to identify small molecule agonists of the endoplasmic reticulum stress response signaling pathway (AID 1159516; active means well fitted activation curve with a large enough effect in the signal ratio in the repeat runs, not every such curve was filed as active; the % refers to the signal ratio; further: on the % scale 0 is the no-effect control and ±100 the full control effect)
In short: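 Tox21 10K library screened in quantitative HTS format on ESRE-bla HeLa cells, a beta-lactamase reporter under ER stress response element control; 5 hr treatment, FRET read.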

[5] = qHTS assay to identify small molecule agonists of the endoplasmic reticulum stress response signaling pathway - cell viability counter screen (AID 1159517; calls by dose curve; further: series mostly up to about 61 µM; on the % scale 0 is the no-effect control and ±100 the full control effect; nearly all actives have a fitted effect of over 50% in size)
In short: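 Cells, HeLa ESRE-bla; density, 1,500/well; dosing, 5 hr at 37 C, 5% CO2; readout, CellTiter-Glo luminescence after 30 min RT.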

[6] = qHTS assay to identify small molecule antagonists of the retinoid-related orphan receptor gamma (ROR-gamma) signaling pathway - cell viability counter screen (AID 1159520); further: on the % scale 0 is the no-effect control and ±100 the full control effect; nearly all actives have a fitted effect of over 50% in size
In short: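 Cytotoxicity was read from cellular ATP (CellTiter-Glo luminescence) after 16 hr at 37 C with 1 uM doxycycline induction. The inducer was added 2 hr after compound transfer to Tet-on ROR gamma CHO cells.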

[7] = target: Nuclear receptor ROR-gamma (Homo sapiens) (UniProt P51449); assay: qHTS assay to identify small molecule antagonists of the retinoid-related orphan receptor gamma (ROR-gamma) signaling pathway (AID 1159521)
In short: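 CHO cells expressing RORγ under a TET-on promoter, luciferase under RORE control. Dox 1 uM final, 16 h; compounds added 2 h prior. Luminescence decrease measured.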

[8] = qHTS assay to identify small molecule agonists of the AP-1 signaling pathway - cell viability counter screen (AID 1159525; calls by dose curve; further: nearly all actives have a fitted effect of over 55% in size)
In short: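 Luminescent ATP readout (Cell Titer Glo, 30 min RT), normalised to DMSO and tetra n-octyl ammonium bromide controls. Cells were ME-180 AP-1-bla in 0.5% dialyzed FBS Opti-MEM, with a 5 h, 37 °C compound exposure.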

[9] = qHTS assay to identify small molecule agonists of the AP-1 signaling pathway (AID 1159526; calls by dose curve; further: on the % scale 0 is the no-effect control and ±100 the full control effect)
[10] = target: Retinoic acid receptor RXR-alpha (Homo sapiens) (UniProt P19793); assay: qHTS assay to identify small molecule agonists of the RXR signaling pathway (AID 1159527; calls by dose curve; further: on the % scale 0 is the no-effect control and ±100 the full control effect; nearly all actives have a fitted effect of over 35% in size)
Retinoic acid receptor RXR-alpha (Homo sapiens), sequence (P19793 whole entry, looked up): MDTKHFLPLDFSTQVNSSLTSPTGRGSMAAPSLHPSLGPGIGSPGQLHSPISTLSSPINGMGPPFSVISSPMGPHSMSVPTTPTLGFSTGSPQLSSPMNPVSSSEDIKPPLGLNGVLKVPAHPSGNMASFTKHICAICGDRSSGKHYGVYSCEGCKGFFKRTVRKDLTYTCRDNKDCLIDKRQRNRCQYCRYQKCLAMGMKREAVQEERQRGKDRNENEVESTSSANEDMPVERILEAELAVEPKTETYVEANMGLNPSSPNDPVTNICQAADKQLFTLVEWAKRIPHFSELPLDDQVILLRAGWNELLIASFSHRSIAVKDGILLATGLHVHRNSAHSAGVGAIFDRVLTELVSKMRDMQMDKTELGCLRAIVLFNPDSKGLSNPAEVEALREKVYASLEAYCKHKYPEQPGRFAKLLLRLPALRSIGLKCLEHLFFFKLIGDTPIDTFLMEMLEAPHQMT
In short: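 Beta-lactamase reporter assay, agonist format. Engineered HEK 293T line, charcoal-stripped FBS at 2%, overnight (16 hr) exposure, fluorescence at 460 and 530 nm after 405 nm excitation.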

[11] = qHTS assay to identify small molecule agonists of the RXR signaling pathway - cell viability counter screen (AID 1159529)
In short: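 Same-well viability check after the LiveBLAzer FRET read: CellTiter-Glo added, luminescence measured after 30 min at room temperature. Reporter HEK 293T cells had been treated with compounds for 16 hr following a 5 hr preincubation.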

[12] = qHTS assay to identify small molecule antagonists of the retinoid acid receptor (RAR) signaling pathway - cell viability counter screen (AID 1159551); further: on the % scale 0 is the no-effect control and ±100 the full control effect; nearly all actives have a fitted effect of over 35% in size
In short: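 Cytotoxicity counter screen in C3RL4 cells: 6 h compound exposure with 1 uM retinol (final), viability from cellular ATP by luminescence.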

[13] = qHTS assay to identify small molecule agonists of the retinoic acid receptor (RAR) signaling pathway (AID 1159553); further: on the % scale 0 is the no-effect control and ±100 the full control effect
In short: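 Agonist activity was scored in C3RL4 cells bearing a retinoic acid response element luciferase construct. Cells were treated with compounds for 6 hr at 37 C, and luciferase signal was measured as luminescence.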

[14] = qHTS assay to identify small molecule antagonists of the retinoic acid receptor (RAR) signaling pathway (AID 1159552)
In short: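 Readout: luciferase luminescence, 30 min post-reagent at RT. Setup: C3RL4 RARE reporter cells, compounds plus retinol 1 uM final, 6 hr incubation at 37 C and 5% CO2.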

[15] = qHTS assay to identify small molecule antagonists of the estrogen related receptor (ERR) signaling pathway - cell viability counter screen (AID 1224818);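 further: series mostly up to about 46 µM; viability measured after 17.5 h of compound exposure; on the % scale 0 is the no-effect control and ±100 the full control effect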
In short: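 Cells carrying the ERR pathway reporter were seeded and incubated for 6 hours before compound addition. After a 17.5-hour exposure at 37 C, live-cell protease activity was measured by CellTiter-Fluor fluorescence following 30 minutes of incubation.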

[16] = qHTS assay to identify small molecule antagonists of the estrogen related receptor signaling pathway with the pleiotropic PPARgamma coactivator (PGC) cell viability counter screen (AID 1224822)
In short: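 Seed PGC/ERR cells (2,000/well); incubate 6 h at 37 C/5% CO2; pin-transfer compounds in DMSO; incubate 17.5 h at 37 C; add CellTiter-Fluor; after 30 min read fluorescence.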

[17] = qHTS assay to identify small molecule antagonists of the estrogen related receptor (ERR) signaling pathway (AID 1224819)
In short: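 Compounds dissolved in DMSO were pin-transferred onto ERR cells that had been plated 6 h earlier, and cells were then incubated 18 h at 37 C; signal was luciferase luminescence via One-Glo.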

[18] = qHTS assay to identify small molecule agonists of the estrogen related receptor (ERR) signaling pathway (AID 1224820); further: on the % scale 0 is the no-effect control and ±100 the full control effect
In short: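 ERR reporter cells (NTP line) plated 2,000/well, incubated 6 h at 37 C/5% CO2, then pinned with compounds in DMSO and held 18 h at 37 C. One-Glo added; luminescence read after 30 min at room temperature.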

[19] = tested on: estrogen-related receptor alpha (ERRalpha) with PGC-1alpha coactivator, human; assay: qHTS assay to identify small molecule antagonists of the estrogen related receptor signaling pathway with the pleiotropic PPARgamma coactivator (PGC) (AID 1224821; calls by dose curve)
In short: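 Cells engineered for PGC/ERR signalling (line from NTP) were plated 6 h at 37 C/5% CO2, then exposed to DMSO-dissolved compound for 18 h at 37 C. Luciferase activity was read by One-Glo luminescence after 30 min at room temperature.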

CCCCCCCC/C=C\CCCCCCCC(=O)OCCCC
inactive: Potency [1] | outcome [2] | outcome [3] | outcome [4] | Potency [5] | activity, negative = cytotoxicity [6] -6.58% [at 19 µM] | activity change, negative = inhibition [7] 12% [at 19 µM] | viability change, negative = cytotoxic [8] -3.05% [at 15.8 µM] | activation [9] -1.59% [at 15.8 µM] | activation [10] 2.43% [at 15.8 µM] | activity change, negative = cytotoxicity [11] 1.56% [at 15.8 µM] | activity change, negative = cytotoxicity [12] -0.376% [at 19 µM]

C[C@H](N)[C@H](O)c1cccc(O)c1
inactive: Potency [1] | outcome [3] | outcome [4] | Potency [5] | outcome [6] | outcome [7] | outcome [8] | outcome [9] | Potency [10] | outcome [11] | outcome [12] | Potency [13]

CC(C)OC(=O)CCCCC(=O)OC(C)C
inactive: Potency [1] | outcome [2] | outcome [3] | outcome [4] | Potency [5] | outcome [6] | outcome [7] | outcome [9] | Potency [10] | outcome [11] | outcome [12] | outcome [14]

CC(C)(C)OC(=O)c1ccc(O)cc1
inactive: Potency [1] | outcome [3] | outcome [4] | Potency [5] | outcome [6] | outcome [7] | outcome [9] | Potency [10] | outcome [11] | outcome [12] | outcome [14]

CN(C)c1ccc(C=O)cc1
inactive: Potency [1] | outcome [2] | outcome [4] | Potency [5] | outcome [6] | outcome [7] | outcome [8] | outcome [9] | Potency [10]

CC(C)=O
inactive: outcome [3] | outcome [4] | Potency [5] | outcome [6] | outcome [7] | outcome [8] | outcome [9] | Potency [10] | outcome [11] | outcome [12] | Potency [13]

OCCC(F)(F)C(F)(F)C(F)(F)C(F)(F)C(F)(F)C(F)(F)C(F)(F)C(F)(F)F
inactive: Potency [1] | outcome [2] | outcome [3] | outcome [4] | Potency [5] | outcome [6] | outcome [7] | outcome [8] | outcome [9] | Potency [10] | outcome [11] | outcome [12]

CC1(C)S[C@@H]2[C@H](N=CN3CCCCCC3)C(=O)N2[C@H]1C(=O)O
inactive: Potency [1] | outcome [2] | outcome [3] | outcome [4] | Potency [5] | outcome [6] | outcome [7] | outcome [8] | outcome [9] | Potency [10] | outcome [11] | outcome [12]

Cc1cccc(C)c1NC(=O)c1ccccc1C(=O)O
inactive: Potency [1] | outcome [2] | outcome [4] | Potency [5] | outcome [6] | outcome [7] | outcome [9] | Potency [10] | outcome [11]

FC(F)(F)c1ccccc1-n1ccnc1
inactive: Potency [1] | outcome [3] | outcome [4] | Potency [5] | outcome [6] | outcome [7] | outcome [8] | outcome [9] | Potency [10] | outcome [11] | outcome [12] | Potency [13] | outcome [15] | outcome [16]

CC(CO)c1ccccc1 (centres undefined)
inactive: Potency [1] | outcome [2] | outcome [3] | outcome [4] | Potency [5] | outcome [6] | outcome [7] | outcome [8] | outcome [9] | Potency [10] | outcome [11] | outcome [12]

O=C(OCC1(COC(=O)c2cccnc2)CCCC(COC(=O)c2cccnc2)(COC(=O)c2cccnc2)C1O)c1cccnc1
inactive: Potency [1] | outcome [2] | outcome [3] | outcome [4] | Potency [5] | outcome [7] | outcome [8] | outcome [9] | Potency [10] | outcome [11] | outcome [12] | outcome [14] | Potency [13]

COCCc1ccc(OCC2CO2)cc1 (centres undefined)
inactive: Potency [1] | outcome [2] | outcome [3] | Potency [5] | outcome [6] | outcome [7] | outcome [8] | outcome [9] | Potency [10] | outcome [11] | outcome [12] | outcome [14]

CC1COc2ccccc2N1 (centres undefined)
inactive: Potency [1] | outcome [2] | Potency [5] | outcome [6] | outcome [7] | outcome [8] | outcome [9] | Potency [10] | outcome [12] | outcome [14]

O=C(NCC(O)CO)c1c(I)c(C(=O)NCC(O)CO)c(I)c(N(CCO)C(=O)CO)c1I (centres undefined)
inactive: Potency [1] | outcome [2] | outcome [3] | outcome [4] | Potency [5] | outcome [7] | outcome [8] | outcome [9] | Potency [10] | outcome [11] | outcome [12] | outcome [14] | Potency [13]

CC1=CCC(C(C)C)=CC1
inactive: Potency [1] | outcome [2] | outcome [4] | Potency [5] | outcome [6] | outcome [8] | outcome [9] | Potency [10] | outcome [11]

CC(=O)CCCCn1c(=O)c2c(ncn2C)n(C)c1=O
inactive: Potency [1] | outcome [2] | outcome [3] | outcome [4] | Potency [5] | outcome [7] | outcome [8] | outcome [9] | Potency [10] | outcome [11] | outcome [12] | outcome [15] | outcome [17] | outcome [18] | outcome [19] | outcome [16]
